Drawing on PubChem BioAssay (NCI), this text covers growth inhibition for ten molecules.

Experiment [1] is described as follows: NCI Yeast Anticancer Drug Screen. Data for the rad50 strain (AID 155).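 Note: 0% = growth of vehicle-only cultures of the same strain.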 The conditions noted are these: S. cerevisiae rad50 strain growth inhibition, active compounds read high. The gist of the method: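 A DNA repair-deficient yeast mutant serves as the test organism; compound-induced growth inhibition is calculated against vehicle-treated cells.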
The nature of experiment [2]: NCI Yeast Anticancer Drug Screen. Data for the mec2-1 strain (AID 157). The conditions noted are these: S. cerevisiae mec2-1 strain, active compounds read high. A digest of the protocol: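 Test agents were screened against the mec2-1 yeast strain, with defined DNA repair or cell cycle alteration. Growth was scored as inhibition against vehicle-only controls.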
The nature of experiment [3]: NCI Yeast Anticancer Drug Screen. Data for the sgs1 mgt1 strain (AID 161).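 Note: 0% = growth of cultures given vehicle only.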 The note with it: S. cerevisiae sgs1 mgt1 strain, active compounds read high. A digest of the protocol:
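Genetically altered yeast, compound exposure, growth inhibition relative to vehicle.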

A short description of experiment [4]: NCI Yeast Anticancer Drug Screen. Data for the cln2 rad14 strain (AID 165).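 Note: 0% = growth equal to vehicle treated cultures.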 The conditions noted are these: S. cerevisiae cln2 rad14 strain, active compounds read high. A digest of the protocol:
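Growth of compound-exposed yeast (cln2 rad14 genotype) measured and expressed as inhibition relative to vehicle.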

Experiment [5] in a line: NCI Yeast Anticancer Drug Screen. Data for the bub3 strain (AID 167). The note with it: S. cerevisiae bub3 mutant strain, active compounds read high. A digest of the protocol: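 Inhibition values come from growth of compound-treated mutant yeast normalised to vehicle-treated controls.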
Experiment [6] is described as follows: NCI Yeast Anticancer Drug Screen. Data for the mlh1 rad18 strain (AID 175). The conditions noted are these: S. cerevisiae mlh1 rad18 strain growth inhibition, active compounds read high. The gist of the method:
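In this whole-cell yeast screen, a strain with altered DNA damage repair is challenged with compound, and its growth is measured against matched vehicle-treated controls.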

Where [7] appears, read: at 5.0 µM (retest, dose inferred, filed as 0.5).
[8] abbreviates: at 50.0 µM (retest, dose inferred, filed as 5.0).

Compounds without any hit were thinned out: in the full panel of roughly 79,000, 15% have a hit. Values without a mark were called inactive. Activity calls are given as the source filed them. Cut-off read from the data, not from the text of the source: active = growth inhibition above about 70%; inactive = the rest.

`CC(C)=CCC/C(C)=C/CCC1(C)C=Cc2c(c3ccccc3oc2=O)O1` (stereo not given): the growth inhibition is 28% in experiment [1] (setting [7]); 3% in experiment [1] (setting [8]); 20.1% in experiment [1] (at 50.0 µM); 25% in experiment [2] (setting [7]); 15% in experiment [2] (setting [8]); 15.2% in experiment [2] (at 50.0 µM). In addition, the growth inhibition in experiment [3] (setting [7]) is 51%; in experiment [3] (setting [8]) it was 36%; in experiment [3] (at 50.0 µM), 57.6%; in experiment [4] (setting [7]), 37%; in experiment [4] (setting [8]) it was 25%; in experiment [4] (at 50.0 µM), 52.3%. In addition, the growth inhibition in experiment [5] (setting [7]) was 53%; in experiment [5] (setting [8]) it was 28%; in experiment [5] (at 50.0 µM), 23.1%; in experiment [6] (setting [7]), 25%; in experiment [6] (setting [8]), 16%; in experiment [6] (at 50.0 µM) it was 76.5% (active).

Regarding `O=C(OCc1ccc2c(c1)OCO2)c1ccc(Cl)cc1`, the growth inhibition in experiment [1] (setting [7]) is 19%; in experiment [1] (setting [8]), 23%; in experiment [1] (at 50.0 µM) it was -0.55%; in experiment [2] (setting [7]), -4%; in experiment [2] (setting [8]), 68%; in experiment [2] (at 50.0 µM), -4.55%. Further, the growth inhibition was 9% in experiment [3] (setting [7]); 46% in experiment [3] (setting [8]); -6.3% in experiment [3] (at 50.0 µM); -43% in experiment [4] (setting [7]); -7% in experiment [4] (setting [8]); 0.05% in experiment [4] (at 50.0 µM). In addition, the growth inhibition was -1% in experiment [5] (setting [7]); 61% in experiment [5] (setting [8]); 13.9% in experiment [5] (at 50.0 µM); 4% in experiment [6] (setting [7]); 57% in experiment [6] (setting [8]); -19.6% in experiment [6] (at 50.0 µM).

Turning to `CCCC[NH-].CCCC[NH-].[I][Pt+2][I]`, the growth inhibition in experiment [1] (setting [7]) was 30%; in experiment [1] (setting [8]), 67%; in experiment [1] (at 50.0 µM), 29.2%; in experiment [2] (setting [7]) it was 22%; in experiment [2] (setting [8]), 49%; in experiment [2] (at 50.0 µM) it was 15%. Besides, the growth inhibition in experiment [3] (setting [7]) was 48%; in experiment [3] (setting [8]) it was 70% (active); in experiment [3] (at 50.0 µM), 60.6%; in experiment [4] (setting [7]) it was 53%; in experiment [4] (setting [8]), 57%; in experiment [4] (at 50.0 µM) it was 15.2%. Moreover, the growth inhibition is 56% in experiment [5] (setting [7]); 68% in experiment [5] (setting [8]); 49.4% in experiment [5] (at 50.0 µM); 20% in experiment [6] (setting [7]); 62% in experiment [6] (setting [8]); 41.4% in experiment [6] (at 50.0 µM).

With `Oc1c(Br)cc(Br)c2cccnc12`, the growth inhibition in experiment [1] (setting [7]) was 93% (active); in experiment [1] (setting [8]), 97% (active); in experiment [1] (at 50.0 µM), 98.7% (active); in experiment [2] (setting [7]), 35%; in experiment [2] (setting [8]) it was 97% (active); in experiment [2] (at 50.0 µM) it was 98.9% (active). In addition, the growth inhibition is 88% (active) in experiment [3] (setting [7]); 97% (active) in experiment [3] (setting [8]); 98.5% (active) in experiment [3] (at 50.0 µM); 82% (active) in experiment [4] (setting [7]); 97% (active) in experiment [4] (setting [8]); 97.3% (active) in experiment [4] (at 50.0 µM). For the same molecule, the growth inhibition in experiment [5] (setting [7]) is 28%; in experiment [5] (setting [8]) it was 88% (active); in experiment [5] (at 50.0 µM) it was 98.3% (active); in experiment [6] (setting [7]), 96% (active); in experiment [6] (setting [8]), 96% (active); in experiment [6] (at 50.0 µM), 98.4% (active).

With `CC(C)=CCc1ccc(O)cc1`, the growth inhibition in experiment [1] (setting [7]) is -24%; in experiment [1] (setting [8]), 97% (active); in experiment [1] (at 50.0 µM) it was -3.15%; in experiment [2] (setting [7]), 5%; in experiment [2] (setting [8]) it was 98% (active); in experiment [2] (at 50.0 µM), 25.1%. Further, the growth inhibition in experiment [3] (setting [7]) was -13%; in experiment [3] (setting [8]) it was 98% (active); in experiment [3] (at 50.0 µM), -24.1%; in experiment [4] (setting [7]), 5%; in experiment [4] (setting [8]) it was 96% (active); in experiment [4] (at 50.0 µM), 34.8%. In addition, the growth inhibition in experiment [5] (setting [7]) was -10%; in experiment [5] (setting [8]) it was 99% (active); in experiment [5] (at 50.0 µM), 53.9%; in experiment [6] (setting [7]), 1%; in experiment [6] (setting [8]), 97% (active); in experiment [6] (at 50.0 µM) it was 1.75%.

Take `C(=C\c1cnnc2ccccc12)/c1cccnc1`: the growth inhibition is 11% in experiment [1] (setting [7]); 45% in experiment [1] (setting [8]); 20.8% in experiment [1] (at 50.0 µM); 18% in experiment [2] (setting [7]); 37% in experiment [2] (setting [8]); -10.8% in experiment [2] (at 50.0 µM). The growth inhibition was 11% in experiment [3] (setting [7]); 35% in experiment [3] (setting [8]); 2.15% in experiment [3] (at 50.0 µM); 6% in experiment [4] (setting [7]); 32% in experiment [4] (setting [8]); 42.6% in experiment [4] (at 50.0 µM). Also, the growth inhibition in experiment [5] (setting [7]) was 6%; in experiment [5] (setting [8]), 22%; in experiment [5] (at 50.0 µM), -13.2%; in experiment [6] (setting [7]) it was 8%; in experiment [6] (setting [8]), 36%; in experiment [6] (at 50.0 µM) it was 13.7%.

Regarding `O=[N+]([O-])c1ccc(C(Cl)Cc2ccc(Cl)cc2)cc1` (stereo not given), the growth inhibition in experiment [1] (setting [7]) was 10%; in experiment [1] (setting [8]), 66%; in experiment [1] (at 50.0 µM), 90.2% (active); in experiment [2] (setting [7]), 7%; in experiment [2] (setting [8]), 64%; in experiment [2] (at 50.0 µM) it was 82.5% (active). Also, the growth inhibition in experiment [3] (setting [7]) was 22%; in experiment [3] (setting [8]), 91% (active); in experiment [3] (at 50.0 µM), 93.7% (active); in experiment [4] (setting [7]), -8%; in experiment [4] (setting [8]), 61%; in experiment [4] (at 50.0 µM), 62.6%. The growth inhibition in experiment [5] (setting [7]) was 20%; in experiment [5] (setting [8]), 82% (active); in experiment [5] (at 50.0 µM) it was 94.3% (active); in experiment [6] (setting [7]), -18%; in experiment [6] (setting [8]), 71% (active); in experiment [6] (at 50.0 µM) it was 89.1% (active).

For the molecule `BrCN(CBr)c1ccc2c(c1)Cc1cc(Br)ccc1-2`, the growth inhibition in experiment [1] (setting [7]) was 4%; in experiment [1] (setting [8]), -4%; in experiment [1] (at 50.0 µM) it was 70.4% (active); in experiment [2] (setting [7]), -3%; in experiment [2] (setting [8]) it was -4%; in experiment [2] (at 50.0 µM) it was 28.4%. The growth inhibition in experiment [3] (setting [7]) is 1%; in experiment [3] (setting [8]) it was 1%; in experiment [3] (at 50.0 µM), 64.8%; in experiment [4] (setting [7]), 7%; in experiment [4] (setting [8]), 11%; in experiment [4] (at 50.0 µM) it was -1.35%. Also, the growth inhibition was 1% in experiment [5] (setting [7]); -2% in experiment [5] (setting [8]); 25.8% in experiment [5] (at 50.0 µM); 3% in experiment [6] (setting [7]); -7% in experiment [6] (setting [8]); 74.3% (active) in experiment [6] (at 50.0 µM).

As for `COc1cc(/C=C/C(=O)c2ccc3ccccc3c2)cc(OC)c1OC`, the growth inhibition in experiment [1] (setting [7]) is 38%; in experiment [1] (setting [8]), 40%; in experiment [1] (at 50.0 µM), 7.75%; in experiment [2] (setting [7]), 49%; in experiment [2] (setting [8]), 44%; in experiment [2] (at 50.0 µM), 11.3%. Also, the growth inhibition in experiment [3] (setting [7]) is 1%; in experiment [3] (setting [8]) it was 45%; in experiment [3] (at 50.0 µM), 34.4%; in experiment [4] (setting [7]) it was 22%; in experiment [4] (setting [8]), 14%; in experiment [4] (at 50.0 µM), -5.35%. Also, the growth inhibition in experiment [5] (setting [7]) is 22%; in experiment [5] (setting [8]), 27%; in experiment [5] (at 50.0 µM), 41.9%; in experiment [6] (setting [7]), 37%; in experiment [6] (setting [8]), 44%; in experiment [6] (at 50.0 µM), 22.6%.

Take `Fc1ccc(C2SCc3nc4ccccc4n32)cc1Cl` (stereo not given): the growth inhibition in experiment [1] (setting [7]) was 32%; in experiment [1] (setting [8]), 78% (active); in experiment [1] (at 50.0 µM) it was 91.3% (active); in experiment [2] (setting [7]) it was 27%; in experiment [2] (setting [8]) it was 72% (active); in experiment [2] (at 50.0 µM), 93% (active). The growth inhibition was 37% in experiment [3] (setting [7]); 90% (active) in experiment [3] (setting [8]); 94.3% (active) in experiment [3] (at 50.0 µM); 24% in experiment [4] (setting [7]); 69% in experiment [4] (setting [8]); 92.5% (active) in experiment [4] (at 50.0 µM). Moreover, the growth inhibition in experiment [5] (setting [7]) is 33%; in experiment [5] (setting [8]) it was 88% (active); in experiment [5] (at 50.0 µM) it was 91.8% (active); in experiment [6] (setting [7]) it was 41%; in experiment [6] (setting [8]), 89% (active); in experiment [6] (at 50.0 µM) it was 92.1% (active).
